PubChem BioAssay (NCATS)
“And” between values parts separate entries of the source, which are not always exact repeats. Equal entries are not always repeated. Inconclusive results are not listed. Where a call stands in place of a potency, no number is given. The source made the active and inactive calls. Calls follow the shape of the dose curve; as a rule, active = well fitted curve in the direction sought with a large enough effect; inconclusive = small, poorly fitted or top-dose-only effect, or another doubt; inactive = no such curve, though single readings can be large; an effect the other way counts as inactive or inconclusive.

Tests used:
[1] = tested on: Zika virus NS2B-NS3 protease; test: Primary screen GU AMC qHTS for Zika virus inhibitors (AID 1347154); also: nearly all actives have a fitted effect of over 70% in size; also: potency is read from the fitted curve at half-maximal effect
In short: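 Unlinked Zika NS2B hydrophilic domain/NS3 protease domain noncovalent complex (25 nM final) in 10 mM Tris-HCl pH 8.0, 0.01% Tween 20, with AMC peptide substrate. Fluorescence (ex 340, em 450 nm) change over 15 min, room temperature; percent inhibition fitted to 4-parameter Hill equation.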

[2] = tested on: Zika virus NS2B-NS3 protease (linked construct); test: Confirmatory screen NINDS AMC qHTS for Zika virus inhibitors (AID 1347152); also: nearly all actives have a fitted effect of over 70% in size; also: potency is read from the fitted curve at half-maximal effect
In short: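 Linked NS2B-NS3 protease, 1 nM, in 10 mM Tris-HCl pH 8.0, 0.01% Tween 20; compounds preincubated 15 min at room temperature. Nle-KRR-AMC 10 microM (Km 18.3 µM); 15-min fluorescence change (340/450 nm) fitted to 4-parameter Hill.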

[3] = Confirmatory screen NINDS Rhodamine qHTS for Zika virus inhibitors (AID 1347161); also: nearly all actives have a fitted effect of over 60% in size; also: potency is read from the fitted curve at half-maximal effect
In short: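 Purified linked NS2B-NS3 protease (NS2B hydrophilic domain joined to NS3 protease by flexible linker), 25 nM in 10 mM Tris-HCl pH 8.0, 0.01% Tween 20. Compounds titrated, 15 min preincubation at room temperature; 1.5 microM Rhodamine110 substrate, FITC fluorescence change over 15 min.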

[4] = HepG2 cells viability qHTS for Zika virus inhibitors (AID 1347168); also: potency is read from the fitted curve at half-maximal effect
In short: (§1)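 To flag cytotoxic protease inhibitors, viability is measured by ATP-dependent luminescence (CellTiter Glo) after cells attached overnight receive compound for 24 to 48 hours in DMEM with 4% FBS.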

[5] = tested on: Zika virus NS2B-NS3 protease (unlinked complex); test: Confirmatory screen GU AMC qHTS for Zika virus inhibitors (AID 1347153); also: nearly all actives have a fitted effect of over 70% in size; also: potency is read from the fitted curve at half-maximal effect
In short: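 Unlinked enzyme 25 nM, Tris pH 8.0/0.01% Tween 20; cpd 15 min RT, dark; + AMC substrate 10 µM (Km 18.3 µM); 340/450 nm read at t0 and 15 min; % inhibition → 4-param fit.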

[6] = ZIKV-mCherry secondary qHTS for Zika virus inhibitors (AID 1347158); also: top concentration of the series differs between compounds
In short: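 Compounds were tested in Vero monkey kidney cells infected with recombinant mCherry-expressing Zika virus at MOI 1 for 48-72 h at 37 °C. Fixed cells were nuclear-stained and imaged, and infection rate was taken as the fraction of mCherry-positive cells.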

[7] = tested on: Zika virus NS2B-NS3 protease (linked); test: 384 well plate NINDS AMC confirmatory qHTS for Zika virus inhibitors (AID 1347163); also: potency is read from the fitted curve at half-maximal effect; nearly all actives have a fitted effect of over 50% in size
In short: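 Fluorescence at 355/460 nm was read after 25 minutes of cleavage of 30 microM Ac-VKTGKR-AMC at room temperature, in the dark. Before substrate addition, compounds (up to 1 mM final) sat ~15 minutes with 5, 30 or 60 nM linked protease. Signals were normalized to no-enzyme and no-inhibitor wells.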

[8] = tested on: Zika virus NS2B-NS3 protease (linked construct); test: 384 well plate NINDS Rhodamine confirmatory qHTS for Zika virus inhibitors (AID 1347164);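 also: fluorescence from protease cleavage of Ac-LKRR-rhodamine 110 substrate; potency is read from the fitted curve at half-maximal effect; nearly all actives have a fitted effect of over 65% in size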
In short: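 Linked NS2B-NS3 protease (final 5, 30 or 60 nM) preincubated ~15 minutes with compounds, then 10 microM Ac-LKRR-Rhodamine 110 added. Fluorescence (485/538 nm) read after 25 minutes at room temperature, normalized to no-enzyme and no-inhibitor controls.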

[9] = Vero cells viability qHTS for Zika virus inhibitors (AID 1347167)
In short: as §1

[10] = tested on: Zika virus NS2B-NS3 protease (linked construct); test: Primary screen NINDS Rhodamine qHTS for Zika virus inhibitors (AID 1347160); also: nearly all actives have a fitted effect of over 55% in size
In short: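 Single-chain NS2B-NS3 protease, 25 nM, pH 8.0; compounds preincubated 15 min. Activity: Rhodamine110 release from 1.5 microM substrate over 15 min, room temperature, data fitted to 4-parameter Hill.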

[11] = Tertiary RLuc qRT-PCR qHTS assay for Zika virus inhibitors (AID 1347169); also: top concentration of the series differs between compounds; nearly all actives have a fitted effect of over 55% in size
In short: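 Vero cells (1,000/well) infected with recombinant ZIKV-RLuc (Cambodian) at MOI 1-2 after compound addition, 48-72 hrs at 37 degrees C. Live-cell Renilla luciferase substrate added; luminescence read after 1-1.5 hrs.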

For CCCNC(=O)[C@H]1O[C@H]1C(=O)N[C@H](C(=O)N1CCC[C@@H]1C(=O)OC)C(C)CC (stereo partly specified), the Potency [1] was “inactive”.

For CN[C@@H]1C[C@H]2O[C@@](C)([C@H]1OC)n1c3ccccc3c3c4c(c5c6ccccc6n2c5c31)C(=O)N[C@H]4O, the Potency [2] was 19.2 µM (active), the Potency [3] was “inactive” and the Potency [4] was 10.4 µM (active).

In the case of Cc1ccc(-n2[nH]c(C)c(N=Nc3cccc(-c4cccc(C(=O)O)c4)c3O)c2=O)cc1C, the Potency [5] is reported as 15.2 µM (active), the Potency [6] is reported as “inactive” and the Potency [3] is reported as 2.21 µM (active). For the same compound, the Potency [7] was 178 µM (active), the Potency [8] was 7.94 µM (active) and the outcome [9] was “inactive”. For the same compound, the Potency [4] was “inactive”.

In the case of C[C@@]12C[C@@]3(O)O[C@@H](O1)[C@]1(COC(=O)c4ccccc4)[C@@H]3C[C@@]12O[C@@H]1O[C@H](CO)[C@@H](O)[C@H](O)[C@@H]1O, the Potency [1] is reported as “inactive”.

With Cc1cc(Nc2ncc3c(n2)N(C)C(=O)N(c2cc(NC(=O)c4cccc(C(F)(F)F)c4)ccc2C)C3)n(C)n1 the Potency [1] was “inactive”.

In the case of CCCc1nc(C(C)(C)O)c(C(=O)O)n1Cc1ccc(-c2ccccc2-c2nn[nH]n2)cc1, the Potency [1] is reported as “inactive”.

For CC(=O)OC[C@@H]1O[C@@H](n2ccc(=O)[nH]c2=O)[C@H](OC(C)=O)[C@H]1OC(C)=O, the Potency [1] was “inactive”.

With CNC(=O)c1cccc(-c2ccc3c(N4CCOC[C@H]4C)nc(N4CCOC[C@H]4C)nc3n2)c1 the Potency [2] was “inactive”, the Potency [5] was “inactive” and the Potency [1] was 24.1 µM (active). For the same compound, the Potency [3] was “inactive”, the outcome [9] was “inactive” and the Potency [4] was “inactive”.

For C[C@H](NCc1ccc(OCc2cccc(F)c2)cc1)C(N)=O, the Potency [1] was “inactive”.

In the case of NC(=NCCCCCCN=C(N)N=C(N)Nc1ccc(Cl)cc1)N=C(N)Nc1ccc(Cl)cc1, the Potency [1] is reported as “inactive”.

In the case of N#Cc1ccc(COC[C@H]2O[C@@H](n3c(NCc4ccc(Cl)c(Cl)c4)nc4c(N)ncnc43)[C@@H](O)[C@@H]2O)cc1, the Potency [1] is reported as “inactive”.

In the case of C#C[C@]1(O)CC[C@@H]2[C@@H]3CCC4=CC(=O)CC[C@@H]4[C@H]3CC[C@@]21CC, the Potency [1] is reported as “inactive”.

For c1cc(N[C@@H]2CCNC2)nc(-c2cnc3ccc(-c4cn[nH]c4)cn23)c1, the Potency [2] was 24.1 µM (active), the Potency [1] was 19.2 µM (active) and the Potency [10] was “inactive”. The Potency [3] was “inactive”, the outcome [9] was “inactive” and the Potency [4] was “inactive”. The Potency [11] was “inactive”.

In the case of CC[C@H]1OC(=O)[C@H](C)[C@@H](O[C@H]2C[C@@](C)(OC)[C@@H](O)[C@H](C)O2)[C@H](C)[C@@H](O[C@@H]2O[C@H](C)C[C@H](N(C)C)[C@@H]2O)[C@](C)(OC)C[C@@H](C)C(=O)[C@H](C)[C@@H](O)[C@]1(C)O, the Potency [1] is reported as “inactive”.

In the case of C[C@@H](NCc1cc2ccccc2[nH]1)c1cccc2ccccc12, the Potency [2] is reported as “inactive”, the Potency [5] is reported as “inactive” and the Potency [3] is reported as “inactive”.

For C[C@H]1COc2c(N3CCN(C)CC3)c(F)cc3c(=O)c(C(=O)O)cn1c23, the Potency [2] was 24.1 µM (active), the Potency [1] was 27.1 µM (active) and 10.6 µM (active) and the outcome [9] was “inactive”. For the same compound, the Potency [4] was “inactive” and the Potency [11] was “inactive”.

For OCCN1C[C@H](O)[C@@H](O)[C@H](O)[C@@H]1CO, the Potency [1] was “inactive”.

For CCCCCCCCCCCCCCCC(=O)OC[C@@H](NC(=O)C(Cl)Cl)[C@H](O)c1ccc([N+](=O)[O-])cc1, the Potency [1] was “inactive”.

In the case of O=C1c2cccc(O)c2C(=O)c2c(O)cc(CO)cc21, the Potency [1] is reported as “inactive”.

With CC(=O)SCC(Cc1ccccc1)C(=O)NCC(=O)OCc1ccccc1 (stereo unspecified) the Potency [1] was “inactive”.

For CN(C)CC[C@H](c1ccc(Cl)cc1)c1ccccn1, the Potency [1] was “inactive”.

For N#Cc1c(NC(=O)c2cccc3ccccc23)sc2c1CCCC2, the Potency [1] was “inactive”.

For CC[C@H]1OC(=O)[C@H](C)[C@@H](O[C@H]2C[C@@](C)(OC)[C@@H](O)[C@H](C)O2)[C@H](C)[C@@H](O[C@@H]2O[C@@H](C)C[C@H](N(C)C)[C@@H]2O)[C@](C)(O)C[C@@H](C)C(=O)[C@H](C)[C@@H](O)[C@]1(C)O, the Potency [1] was “inactive”.

With COc1ccc(S(=O)(=O)Nc2cc(-c3c(O)ccc4ccccc34)c(O)c3ccccc23)cc1 the Potency [2] was 19.2 µM (active), the Potency [5] was 24.1 µM (active) and the Potency [6] was “inactive”. The Potency [3] was 8.77 µM (active), the Potency [7] was 31.6 µM (active) and the Potency [8] was 44.7 µM (active). The outcome [9] was “inactive”.

With CN(C)c1ccc(C(=O)NCCCCCCC(=O)NO)cc1 the Potency [1] was “inactive”.

For O=C1NCCc2[nH]c(-c3ccncc3)cc21, the Potency [1] was “inactive”.

For CNC(=O)c1ccc(Nc2cc(Nc3ccccc3S(=O)(=O)C(C)C)c3cc[nH]c3n2)nc1, the Potency [1] was “inactive”.

With Cc1[nH]c(C=C2C(=O)Nc3ccccc32)c(C)c1CCC(=O)O the Potency [1] was “inactive”.

In the case of CC(=O)N[C@H]1[C@@H]([C@H](O)[C@H](O)CO)OC(C(=O)O)=C[C@@H]1N=C(N)N, the Potency [1] is reported as “inactive”.

For CC(=O)O[C@]1(C(C)=O)CC[C@H]2[C@@H]3C=C(C)C4=CC(=O)CC[C@]4(C)[C@@H]3CC[C@@]21C, the Potency [1] was “inactive”.
